Hit rate of the full screen: of about 18,000 compounds, about 750 (4.2%) were called active. Where a call stands in place of a potency, no number is given. Another 13% or so got no clear call; they are omitted. The call rests on the fitted dose curve; tested in HEK293 cells. The sample as a whole holds a higher share of actives than the screen did.
Potency means the concentration at half of the fitted maximal effect.

The assay in a line: qHTS for Inhibitors of binding or entry into cells for Lassa Virus. The settings on record: Lassa virus pseudotyped entry inhibition, cell-based qHTS; series mostly up to 49.2 µM.
As for `COc1ccc(CC2c3cc(OC)c(OC)cc3CC[N+]2(C)CCC(=O)OCCCCCOC(=O)CC[N+]2(C)CCc3cc(OC)c(OC)cc3C2Cc2ccc(OC)c(OC)c2)cc1OC` (stereo not given), the activity change, negative = inhibition was -6.74% [at 17.8 µM] (inactive).

For `C=O`, the activity change, negative = inhibition result is “inactive”.

As to `CCOC(=O)[C@H](CCc1ccccc1)N[C@@H](C)C(=O)N1CC2(C[C@H]1C(=O)O)SCCS2`, the activity change, negative = inhibition entry is “inactive”.

Consider `CO[C@@]12[C@@H](COC(N)=O)C3=C(C(=O)C(C)=C(N)C3=O)N1C[C@@H]1N[C@@H]12`, for which the activity change, negative = inhibition result is “inactive”.

Consider `O=c1c(O)c(-c2ccc(O)cc2)oc2ccccc12`, for which the activity change, negative = inhibition entry is “inactive”.

On to `O=C1NC(CC(=O)N2CCC(n3c(C4CCC4)nc4cccnc43)CC2)c2ccccc21` (stereo not given), for which the activity change, negative = inhibition result is “inactive”.

Regarding `CCCCCCCC/C=C\CCCCCCCC(=O)NCC(=O)O`, the activity change, negative = inhibition result is “inactive”.

For the compound `CCCC[C@]12Cc3cc(C#N)ccc3[C@H](O1)c1c(cc(-c3ccccc3)oc1=O)O2`, the activity change, negative = inhibition is 20.3% [at 8.59 µM] (inactive).

`C=CC1=C2C=C(C3CC3)N(CC(C)C)C=C2C(=O)C(C)(OC(=O)c2ccco2)C1=O` (stereo not given): the activity change, negative = inhibition was -4.02% [at 8.59 µM] (inactive).

For the compound `C=CCOC(=O)N[C@@H](CC(C)C)C(C(=O)OC)=C(C)NCc1ccccc1`, the activity change, negative = inhibition was -29.4% [at 8.59 µM] (inactive).

For the compound `O[C@H]1CN(CC2CCCCC2)[C@@H](c2ccccc2)C[C@H]1n1cc(-c2ccc(F)cc2)nn1`, the activity change, negative = inhibition result was “inactive”.

In the case of `C=C(C)C1CC=C(CO)CC1` (stereo not given), the activity change, negative = inhibition result was “inactive”.

As to `CCc1cc2c(nc1CC)CCN(CCC(C)=NOC[C@@H](O)COCc1ccco1)C2`, the activity change, negative = inhibition is 3.34% [at 8.59 µM] (inactive).

On to `O=C(Nc1ccc(C(=O)O)c(O)c1)c1ccccc1`, for which the activity change, negative = inhibition result was “inactive”.

Regarding `COc1ccccc1-c1nc(NCCNC(C)=O)c2ccccc2n1`, the activity change, negative = inhibition result is “inactive”.

On to `CC(C)c1cnc(NC(=O)Cc2ccccc2)s1`, for which the activity change, negative = inhibition result was “inactive”.

In the case of `CCCCC/C=C\C/C=C\C/C=C\CCCCCCC(N)=O`, the activity change, negative = inhibition entry was “inactive”.

As to `O=C(OCc1ccccc1)c1ccc(O)cc1`, the activity change, negative = inhibition result is “inactive”.

With `CC1(C)OC[C@@H](COC(=O)CCc2ccc(OC[C@@H](O)CNCCNC(=O)N3CCOCC3)cc2)O1`, the activity change, negative = inhibition entry was “inactive”.

As for `COc1ccccc1N1CCN(CCN2C(=O)c3ccccc3C(C)(C)C2=O)CC1`, the activity change, negative = inhibition entry was “inactive”.

`CCCc1c2oc(C(=O)O)cc(=O)c2cc2c(=O)cc(C(=O)O)n(CC)c12`: the activity change, negative = inhibition result was “inactive”.

With `O=[N+]([O-])c1ccc(CN2CC(N3CC=CC3)CS2(=O)=O)cc1` (stereo not given), the activity change, negative = inhibition entry was “inactive”.

As for `C[C@H]1CCC[C@@]2(C)CCCC[C@]12O`, the activity change, negative = inhibition entry is “inactive”.

On to `CC[C@H]1CN2CCc3cc(OC)c(OC)cc3[C@@H]2C[C@@H]1C[C@H]1NCCc2cc(OC)c(OC)cc21`, for which the Potency was 0.1 µM (active).

Turning to `CCCC1C(=O)N2C(N(C)C)=Nc3ccc(C)cc3N2C1=O` (stereo not given), the activity change, negative = inhibition entry was “inactive”.

As for `CC[C@@H]1Cc2cc(O)ccc2C2=C1c1ccc(O)cc1C[C@H]2CC`, the Potency was 20 µM (active).

For the compound `Nc1nccc(-c2c(-c3ccc(F)cc3)ncn2CCCN2CCOCC2)n1`, the activity change, negative = inhibition entry is “inactive”.

Turning to `CC(C)c1ccc2c(c1)c(SC(C)(C)C)c(CC(C)(C)C(=O)O)n2Cc1ccc(Cl)cc1`, the Potency is 25.1 µM (active).

For `CC1(C)S[C@@H]2[C@H](N=CN3CCCCCC3)C(=O)N2[C@H]1C(=O)O`, the activity change, negative = inhibition entry was “inactive”.

As to `COc1ccccc1-c1ccnc(-n2ncc(C(=O)NCCCN3CCOCC3)c2C)n1`, the activity change, negative = inhibition result is “inactive”.

As to `CCCCCCN1C[C@H](O)[C@@H](n2cc(COC(=O)c3ccccc3)nn2)C[C@H]1c1ccc(Cl)cc1`, the activity change, negative = inhibition entry is “inactive”.

Turning to `CC(=O)c1c(O)c(C)c(O)c(Cc2c(O)c3c(c(C(=O)/C=C/c4ccccc4)c2O)OC(C)(C)C=C3)c1O`, the activity change, negative = inhibition result is “inactive”.

Consider `Cc1ccc(S(=O)(=O)N2CCC(=O)N([C@H](COCc3ccccc3)Cc3ccccc3)CC2)cc1`, for which the activity change, negative = inhibition result was “inactive”.

With `O=C(C1CCCCC1)N1C[C@@H](n2cc(C3CC3)nn2)[C@@H](O)C[C@@H]1c1ccccc1`, the activity change, negative = inhibition entry is “inactive”.

With `NS(=O)(=O)c1ccc(N=Nc2c(O)[nH]c3cccc(CCc4ccncc4)c23)cc1`, the activity change, negative = inhibition entry is “inactive”.

In the case of `C=C(C(C)=O)C(O)c1cccs1` (stereo not given), the activity change, negative = inhibition entry is “inactive”.

`c1ccc2c(c1)[I+]c1ccccc1-2`: the Potency was 0.891 µM (active).

For the compound `Cc1c(O)cc(O)c2c(=O)c(-c3ccc(O)cc3)coc12`, the activity change, negative = inhibition entry is “inactive”.

On to `CO[C@H]1C=CO[C@@]2(C)Oc3c(C)c(O)c4c(O)c(c(/C=N/N5CCN(C)CC5)c(O)c4c3C2=O)NC(=O)/C(C)=C\C=C[C@H](C)[C@H](O)[C@@H](C)[C@@H](O)[C@@H](C)[C@H](OC(C)=O)[C@@H]1C`, for which the activity change, negative = inhibition result was “inactive”.

As for `C#CCN([C@@H](C)C(=O)OCC)S(=O)(=O)c1ccc(Br)cc1F`, the activity change, negative = inhibition entry is “inactive”.

Take `CS(=O)(=O)c1ccc(Oc2nccc(-c3c(-c4ccc(F)cc4)ncn3C3CCNCC3)n2)cc1`: the activity change, negative = inhibition entry was “inactive”.

For the compound `CC(=O)OC[C@H]1O[C@H](C#CCCCc2ccccc2)C=C[C@H]1OC(C)=O`, the activity change, negative = inhibition is -26.7% [at 8.59 µM] (inactive).

In the case of `CCC1CN(CCNC(=O)c2cccnc2C)Cc2cc(OC)ccc2O1` (stereo not given), the activity change, negative = inhibition entry is “inactive”.

For `O=C1OCCN1C(=O)[C@H]1[C@H](c2ccc(F)cc2)C(c2ccccc2)=NN1c1ccc(Br)cc1`, the activity change, negative = inhibition entry is “inactive”.

For `C=CCC1CCC(=O)N2CCCC12` (stereo not given), the activity change, negative = inhibition result is “inactive”.

As to `COC(=O)C(C(=O)OC)C1c2ccccc2C=C(C2CC2)N1C(=O)OC` (stereo not given), the activity change, negative = inhibition result was “inactive”.

`COc1ccc(CC(N)C(=O)NC2C(O)[C@H](n3cnc4c(N(C)C)ncnc43)O[C@@H]2CO)cc1` (stereo not given in full): the Potency is 3.98 µM (active).

As to `Cc1ccc(-c2ncc(Cl)cc2-c2ccc(S(C)(=O)=O)cc2)cn1`, the activity change, negative = inhibition entry was “inactive”.

`CCN(CC)CCCC(C)Nc1ccnc2cc(Cl)ccc12` (stereo not given): the activity change, negative = inhibition entry is “inactive”.

Regarding `Fc1cccc(/C=N\N=C/c2cccc(F)c2)c1`, the activity change, negative = inhibition result is “inactive”.
